Test results published in the supplement of paper PMC11732987, “Enantioselective OTUD7B fragment discovery through chemoproteomics screening and high-throughput optimisation” (Communications Chemistry, 2025).

Assays:
Assay in all cases: log2 ratio of Biotin-Ahx-Ub-VS probe labelling (fragment/DMSO); higher = less target engagement (more negative = stronger competition), active = hit call of the paper (q ≤ 0.05, log2 ratio ≤ -1)
Details in all cases: compound concentration: 200 uM; treatment time: 3 h
USP9X = USP9X (UniProt Q93008)
In short: (§1)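 HEK293T lysate, 495 µg per sample in Tris/CHAPS/IGEPAL buffer with protease inhibitors, was treated in triplicate with fragment at 200 µM or vehicle for 3 h and then with Biotin-Ahx-Ub-VS at 0.5 µM final for 1 h. Labelled DUBs were NeutrAvidin-enriched, digested with LysC and trypsin, and run by diaPASEF LC-MS/MS. Spectronaut label-free quantities were global-median-normalised, and values are average log2 fragment/vehicle ratios by unpaired t-test on proteins with ≥2 unique peptides.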

UniProt O00487 = target: UniProt O00487
In short: as §1

UniProt O00507 = target: UniProt O00507
In short: as §1

UniProt P51784 = target: UniProt P51784
In short: as §1

UniProt Q5T2D3 = target: T1, UniProt Q5T2D3
T1 sequence (whole entry): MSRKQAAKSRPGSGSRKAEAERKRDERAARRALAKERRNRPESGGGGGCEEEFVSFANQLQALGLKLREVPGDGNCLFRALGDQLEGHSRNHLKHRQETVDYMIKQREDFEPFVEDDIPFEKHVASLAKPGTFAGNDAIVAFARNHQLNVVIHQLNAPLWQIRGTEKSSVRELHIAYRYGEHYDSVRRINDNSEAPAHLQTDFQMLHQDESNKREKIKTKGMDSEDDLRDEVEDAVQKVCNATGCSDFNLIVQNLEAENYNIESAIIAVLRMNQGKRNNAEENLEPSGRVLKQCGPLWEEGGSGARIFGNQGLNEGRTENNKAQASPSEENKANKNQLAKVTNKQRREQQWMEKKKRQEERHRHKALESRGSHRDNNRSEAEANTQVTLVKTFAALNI
In short: as §1

UniProt Q8TE49 = target: T2, UniProt Q8TE49
T2 sequence (whole entry): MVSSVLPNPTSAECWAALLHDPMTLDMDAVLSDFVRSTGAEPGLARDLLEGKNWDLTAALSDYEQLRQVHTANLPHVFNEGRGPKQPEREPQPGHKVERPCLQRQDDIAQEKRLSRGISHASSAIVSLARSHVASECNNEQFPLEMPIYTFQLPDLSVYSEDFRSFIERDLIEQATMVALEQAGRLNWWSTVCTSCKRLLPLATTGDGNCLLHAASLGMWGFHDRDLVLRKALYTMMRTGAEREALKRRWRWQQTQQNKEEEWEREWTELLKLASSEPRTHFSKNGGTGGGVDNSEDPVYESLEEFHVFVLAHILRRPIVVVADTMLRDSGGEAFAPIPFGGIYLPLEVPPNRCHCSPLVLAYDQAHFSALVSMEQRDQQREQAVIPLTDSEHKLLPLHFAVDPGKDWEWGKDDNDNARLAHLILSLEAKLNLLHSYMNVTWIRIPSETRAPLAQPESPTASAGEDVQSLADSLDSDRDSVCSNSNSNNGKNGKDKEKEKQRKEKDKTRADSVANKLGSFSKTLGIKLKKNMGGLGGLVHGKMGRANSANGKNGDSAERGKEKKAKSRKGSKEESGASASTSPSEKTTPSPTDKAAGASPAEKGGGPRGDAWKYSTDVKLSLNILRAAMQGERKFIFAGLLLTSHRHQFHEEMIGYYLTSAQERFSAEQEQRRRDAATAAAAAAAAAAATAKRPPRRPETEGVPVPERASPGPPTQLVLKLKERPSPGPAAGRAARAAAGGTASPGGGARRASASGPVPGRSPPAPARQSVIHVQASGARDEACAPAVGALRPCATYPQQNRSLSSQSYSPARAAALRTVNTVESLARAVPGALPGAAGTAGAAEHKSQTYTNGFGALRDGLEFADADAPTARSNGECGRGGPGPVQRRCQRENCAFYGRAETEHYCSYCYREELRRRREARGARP
In short: as §1

UniProt Q9P2H5 = target: T3, UniProt Q9P2H5
T3 sequence (whole entry): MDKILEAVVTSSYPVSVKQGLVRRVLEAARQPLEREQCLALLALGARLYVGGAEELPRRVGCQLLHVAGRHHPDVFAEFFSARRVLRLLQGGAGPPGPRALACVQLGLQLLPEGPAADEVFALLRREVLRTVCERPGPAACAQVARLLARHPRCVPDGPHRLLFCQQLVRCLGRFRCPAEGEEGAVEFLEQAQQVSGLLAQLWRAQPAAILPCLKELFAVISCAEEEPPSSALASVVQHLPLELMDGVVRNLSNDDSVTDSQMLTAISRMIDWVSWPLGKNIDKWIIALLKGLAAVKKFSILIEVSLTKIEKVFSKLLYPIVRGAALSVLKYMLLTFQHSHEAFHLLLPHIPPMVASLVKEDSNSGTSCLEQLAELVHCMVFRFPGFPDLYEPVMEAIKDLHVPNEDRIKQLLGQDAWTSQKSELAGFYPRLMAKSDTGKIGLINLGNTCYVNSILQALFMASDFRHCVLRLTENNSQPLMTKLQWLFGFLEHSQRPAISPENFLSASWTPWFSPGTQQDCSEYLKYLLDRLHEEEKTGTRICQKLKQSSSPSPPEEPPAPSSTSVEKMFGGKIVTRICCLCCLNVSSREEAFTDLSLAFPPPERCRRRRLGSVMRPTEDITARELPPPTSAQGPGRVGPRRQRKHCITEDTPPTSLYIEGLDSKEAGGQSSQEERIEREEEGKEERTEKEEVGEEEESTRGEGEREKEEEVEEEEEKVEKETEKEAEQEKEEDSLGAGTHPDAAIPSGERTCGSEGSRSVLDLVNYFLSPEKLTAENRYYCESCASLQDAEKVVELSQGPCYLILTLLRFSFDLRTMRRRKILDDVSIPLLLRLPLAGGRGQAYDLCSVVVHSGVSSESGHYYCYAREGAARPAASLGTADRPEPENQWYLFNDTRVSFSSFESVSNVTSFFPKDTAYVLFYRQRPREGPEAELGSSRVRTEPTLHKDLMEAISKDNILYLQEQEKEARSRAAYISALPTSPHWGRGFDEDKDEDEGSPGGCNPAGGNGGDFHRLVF
In short: as §1

UniProt Q9UGI0 = target: T4, UniProt Q9UGI0
T4 sequence (whole entry): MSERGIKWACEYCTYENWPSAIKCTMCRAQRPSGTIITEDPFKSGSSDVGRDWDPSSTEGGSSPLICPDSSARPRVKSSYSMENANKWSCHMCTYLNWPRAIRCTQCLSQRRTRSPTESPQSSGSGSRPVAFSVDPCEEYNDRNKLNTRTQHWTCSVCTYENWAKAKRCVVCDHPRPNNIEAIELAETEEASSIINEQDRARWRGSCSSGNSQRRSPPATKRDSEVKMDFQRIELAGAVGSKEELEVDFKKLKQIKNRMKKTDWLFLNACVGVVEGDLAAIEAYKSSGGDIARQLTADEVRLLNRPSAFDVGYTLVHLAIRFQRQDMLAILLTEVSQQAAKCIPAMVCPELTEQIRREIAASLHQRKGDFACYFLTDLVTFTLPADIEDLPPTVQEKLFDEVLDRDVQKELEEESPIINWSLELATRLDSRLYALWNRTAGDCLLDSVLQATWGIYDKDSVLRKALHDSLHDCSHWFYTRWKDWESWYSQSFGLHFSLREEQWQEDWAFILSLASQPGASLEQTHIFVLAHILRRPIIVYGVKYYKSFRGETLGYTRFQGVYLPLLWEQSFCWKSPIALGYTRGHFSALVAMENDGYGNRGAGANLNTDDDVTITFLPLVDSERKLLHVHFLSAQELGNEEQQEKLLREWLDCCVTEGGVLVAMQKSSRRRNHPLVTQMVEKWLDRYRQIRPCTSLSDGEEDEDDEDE
In short: as §1

YOD1 = target: T5, YOD1 (UniProt Q5VVQ6)
T5 sequence (whole entry): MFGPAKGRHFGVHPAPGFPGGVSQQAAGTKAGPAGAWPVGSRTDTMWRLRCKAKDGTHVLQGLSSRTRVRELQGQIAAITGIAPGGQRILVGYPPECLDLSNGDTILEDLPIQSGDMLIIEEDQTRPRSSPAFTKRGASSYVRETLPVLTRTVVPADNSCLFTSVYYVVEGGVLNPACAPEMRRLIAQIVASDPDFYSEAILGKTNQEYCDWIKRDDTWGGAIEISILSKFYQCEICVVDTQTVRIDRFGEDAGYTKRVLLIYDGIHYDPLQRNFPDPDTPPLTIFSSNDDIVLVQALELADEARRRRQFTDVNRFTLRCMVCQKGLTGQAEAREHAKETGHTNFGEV
In short: as §1

Measured: log2 ratio of Biotin-Ahx-Ub-VS probe labelling

Chain of UniProt O00507 (O00507 whole entry): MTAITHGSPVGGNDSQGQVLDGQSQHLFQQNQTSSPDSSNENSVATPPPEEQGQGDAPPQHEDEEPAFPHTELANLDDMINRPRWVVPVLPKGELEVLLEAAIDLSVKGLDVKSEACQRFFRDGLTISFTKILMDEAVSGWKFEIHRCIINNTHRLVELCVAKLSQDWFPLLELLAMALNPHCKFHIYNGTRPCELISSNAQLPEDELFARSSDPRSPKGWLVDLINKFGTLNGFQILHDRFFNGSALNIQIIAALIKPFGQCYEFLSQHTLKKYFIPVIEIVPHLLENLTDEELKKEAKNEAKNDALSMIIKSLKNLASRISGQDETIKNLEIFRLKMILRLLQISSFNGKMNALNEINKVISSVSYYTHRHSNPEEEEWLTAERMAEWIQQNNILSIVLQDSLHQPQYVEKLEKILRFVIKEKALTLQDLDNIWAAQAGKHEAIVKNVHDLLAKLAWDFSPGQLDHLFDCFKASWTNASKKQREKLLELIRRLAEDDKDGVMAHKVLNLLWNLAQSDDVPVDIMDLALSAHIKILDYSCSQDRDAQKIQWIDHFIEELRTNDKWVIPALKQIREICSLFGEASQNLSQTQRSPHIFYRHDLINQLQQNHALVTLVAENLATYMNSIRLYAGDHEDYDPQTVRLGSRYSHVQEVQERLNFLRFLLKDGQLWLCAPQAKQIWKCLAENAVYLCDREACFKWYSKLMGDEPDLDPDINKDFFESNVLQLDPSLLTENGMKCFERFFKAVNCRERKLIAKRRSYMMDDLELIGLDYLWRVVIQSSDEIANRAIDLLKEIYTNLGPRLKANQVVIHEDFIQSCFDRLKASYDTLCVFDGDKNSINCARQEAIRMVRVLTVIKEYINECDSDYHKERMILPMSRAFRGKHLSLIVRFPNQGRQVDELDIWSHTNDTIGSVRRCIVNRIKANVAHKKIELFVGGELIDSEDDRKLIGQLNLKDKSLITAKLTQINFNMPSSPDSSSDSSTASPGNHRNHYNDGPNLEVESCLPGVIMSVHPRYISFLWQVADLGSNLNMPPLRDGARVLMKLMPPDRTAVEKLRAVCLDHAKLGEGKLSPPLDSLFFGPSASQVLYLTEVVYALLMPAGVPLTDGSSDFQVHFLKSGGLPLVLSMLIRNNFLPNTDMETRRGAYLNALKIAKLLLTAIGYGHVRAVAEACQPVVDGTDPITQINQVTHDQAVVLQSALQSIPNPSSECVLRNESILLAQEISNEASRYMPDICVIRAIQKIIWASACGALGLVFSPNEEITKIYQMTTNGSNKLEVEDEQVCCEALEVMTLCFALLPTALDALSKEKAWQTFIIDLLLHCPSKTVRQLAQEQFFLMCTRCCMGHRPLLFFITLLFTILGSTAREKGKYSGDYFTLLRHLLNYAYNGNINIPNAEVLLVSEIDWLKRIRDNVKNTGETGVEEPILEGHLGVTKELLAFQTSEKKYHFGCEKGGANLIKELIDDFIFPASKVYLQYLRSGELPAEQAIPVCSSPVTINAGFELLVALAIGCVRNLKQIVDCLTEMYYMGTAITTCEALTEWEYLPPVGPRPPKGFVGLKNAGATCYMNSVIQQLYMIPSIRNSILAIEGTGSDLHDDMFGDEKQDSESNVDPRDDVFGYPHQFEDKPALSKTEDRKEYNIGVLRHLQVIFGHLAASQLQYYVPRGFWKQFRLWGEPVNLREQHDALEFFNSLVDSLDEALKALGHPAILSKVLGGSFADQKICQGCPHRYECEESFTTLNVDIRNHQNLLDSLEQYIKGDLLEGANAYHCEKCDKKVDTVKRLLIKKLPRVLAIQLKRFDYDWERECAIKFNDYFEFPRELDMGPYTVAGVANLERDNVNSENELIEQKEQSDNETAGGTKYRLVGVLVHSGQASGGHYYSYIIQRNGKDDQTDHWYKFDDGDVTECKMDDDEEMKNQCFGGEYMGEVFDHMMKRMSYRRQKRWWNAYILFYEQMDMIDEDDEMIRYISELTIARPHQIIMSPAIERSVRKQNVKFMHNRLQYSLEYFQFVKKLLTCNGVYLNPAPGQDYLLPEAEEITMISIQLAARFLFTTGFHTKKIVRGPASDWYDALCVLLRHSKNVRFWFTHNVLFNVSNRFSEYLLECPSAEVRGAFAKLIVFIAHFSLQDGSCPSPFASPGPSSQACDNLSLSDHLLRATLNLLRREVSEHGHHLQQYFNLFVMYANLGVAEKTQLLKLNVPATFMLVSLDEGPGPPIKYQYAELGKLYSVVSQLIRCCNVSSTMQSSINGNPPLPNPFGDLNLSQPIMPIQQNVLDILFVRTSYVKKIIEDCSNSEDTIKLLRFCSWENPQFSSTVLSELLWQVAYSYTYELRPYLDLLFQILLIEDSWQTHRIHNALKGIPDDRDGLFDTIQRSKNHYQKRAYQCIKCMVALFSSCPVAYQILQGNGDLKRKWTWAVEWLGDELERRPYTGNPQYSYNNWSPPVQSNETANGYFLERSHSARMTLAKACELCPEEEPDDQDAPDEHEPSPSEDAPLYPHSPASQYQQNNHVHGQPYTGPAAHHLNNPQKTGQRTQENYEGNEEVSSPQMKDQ
Chain of UniProt P51784 (P51784 whole entry): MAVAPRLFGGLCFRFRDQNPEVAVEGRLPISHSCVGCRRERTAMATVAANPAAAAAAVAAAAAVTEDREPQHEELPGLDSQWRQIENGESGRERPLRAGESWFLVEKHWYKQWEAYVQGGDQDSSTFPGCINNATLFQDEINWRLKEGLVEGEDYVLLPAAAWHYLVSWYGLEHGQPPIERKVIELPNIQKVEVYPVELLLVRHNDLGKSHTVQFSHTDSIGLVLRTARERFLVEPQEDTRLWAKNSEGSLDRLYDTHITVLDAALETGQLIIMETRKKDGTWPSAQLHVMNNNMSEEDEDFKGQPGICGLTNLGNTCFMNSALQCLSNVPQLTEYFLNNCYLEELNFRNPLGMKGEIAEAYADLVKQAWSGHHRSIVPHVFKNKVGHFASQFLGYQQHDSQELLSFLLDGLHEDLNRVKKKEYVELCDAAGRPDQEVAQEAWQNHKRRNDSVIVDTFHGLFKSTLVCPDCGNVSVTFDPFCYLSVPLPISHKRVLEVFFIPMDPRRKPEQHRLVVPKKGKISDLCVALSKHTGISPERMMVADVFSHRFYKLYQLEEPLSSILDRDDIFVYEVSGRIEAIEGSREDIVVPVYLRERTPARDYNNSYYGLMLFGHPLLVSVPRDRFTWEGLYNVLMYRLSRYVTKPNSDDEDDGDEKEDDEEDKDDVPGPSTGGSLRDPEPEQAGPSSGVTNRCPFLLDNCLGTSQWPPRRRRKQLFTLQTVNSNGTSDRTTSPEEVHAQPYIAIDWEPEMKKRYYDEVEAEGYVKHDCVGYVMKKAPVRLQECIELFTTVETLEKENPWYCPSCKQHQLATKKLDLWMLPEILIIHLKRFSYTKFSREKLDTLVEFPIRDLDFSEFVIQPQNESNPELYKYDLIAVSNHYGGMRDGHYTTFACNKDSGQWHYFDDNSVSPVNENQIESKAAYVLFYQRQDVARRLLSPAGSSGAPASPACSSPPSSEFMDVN
Chain of UniProt O00487 (O00487 whole entry): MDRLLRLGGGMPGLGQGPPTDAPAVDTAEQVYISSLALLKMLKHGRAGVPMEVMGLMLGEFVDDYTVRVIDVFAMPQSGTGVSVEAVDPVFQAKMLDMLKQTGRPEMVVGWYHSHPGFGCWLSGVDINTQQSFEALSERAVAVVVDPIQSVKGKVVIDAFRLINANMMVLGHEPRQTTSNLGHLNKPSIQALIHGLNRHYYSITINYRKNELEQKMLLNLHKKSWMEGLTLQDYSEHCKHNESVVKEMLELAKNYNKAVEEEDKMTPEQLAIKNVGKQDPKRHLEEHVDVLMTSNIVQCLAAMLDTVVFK

O=C(CCl)N1CCCN(C(=O)c2ccc(Cl)cc2)CC1
inactive: USP9X -0.318 | UniProt O00487 0.0259 | UniProt O00507 -0.381 | UniProt P51784 -0.139 | UniProt Q5T2D3 -0.134 | UniProt Q8TE49 -0.265 | UniProt Q9P2H5 -0.166 | UniProt Q9UGI0 -0.84 | YOD1 -0.417
